# Pf Dd2 inh: blocks growth of Plasmodium falciparum Dd2 parasites; P. falciparum Dd2 growth, SYBR Green, 72 h; stronger effect = lower value; activity change, % at 10 µM; actives 2.3% (n = 94,000); AID 1159554; in the data active = activity change below about -80%
# C diff HTS: inhibitors of Clostridium difficile growth. Clostridium difficile clinical isolate growth, OD600, 24 h; stronger effect = lower value. growth activity, negative = inhibition, % at 16 µg/mL (by protocol). actives 0.25% (n = 86,000);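 active = mean growth activity at or below -80% and every replicate also at or below -80%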;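 note: 0% = DMSO wells and -100% = levofloxacin 16 µg/mL wells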
# T cruzi growth: inhibitors of T. cruzi proliferation. T. cruzi beta-gal in NIH3T3, GalScreen luminescence, 90 h. inhibition, % at 8.34 µM. actives 5.9% (n = 77,000). AID 624255;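 active = mean inhibition above about 93%, with at least 55% of replicates each passing it, limit read from the data, passing the limit was not always enough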
# An asterisk follows results filed as active; nt = no result given; ! = not confirmed by another sample. The list is not random: actives were taken first. Their share in the collection is about 6.8%.
SMILES,Pf Dd2 inh,C diff HTS,T cruzi growth
C[C@@H]1CCCCO[C@H](CN(C)S(=O)(=O)c2ccc(F)cc2)[C@@H](C)CN([C@H](C)CO)C(=O)c2cc(NC(=O)c3ccccc3)ccc2O1,-32,-3,nt
CCCNC(=O)N(C)C[C@@H]1Oc2cc(-c3ccncc3)ccc2S(=O)(=O)N([C@H](C)CO)C[C@@H]1C,-16,-2,38
O=S(=O)(c1ccccc1F)N1CCCCN2[C@H](CO)[C@H](c3ccc(-c4ccncc4)cc3)[C@@H]2C1,-4,-11,44
C[C@@H]1CCCCO[C@@H](CN(C)Cc2ccc(C(=O)O)cc2)[C@H](C)CN([C@@H](C)CO)C(=O)c2cc(NC(=O)c3ccccc3)ccc2O1,14,2,26
N#C[C@H]1[C@@H](c2ccc(C#CC3(O)CCCC3)cc2)[C@@H](CO)N1C(=O)C1CCC1,19,1,18
CC(C)NC(=O)Nc1ccc2c(c1)C(=O)N([C@@H](C)CO)C[C@H](C)[C@@H](CN(C)C(=O)NC1CCCCC1)OCCCC[C@@H](C)O2,-32,-2,-11
CN(C)C(=O)c1ccc(-c2ccc([C@@H]3[C@@H](CO)N(C(=O)Cc4ccccn4)[C@H]3C#N)cc2)cc1,-47,3,74
CCCC#Cc1cnc2c(c1)C(=O)N([C@@H](C)CO)C[C@@H](C)[C@H](CN(C)C(=O)Nc1cc(F)ccc1F)O2,-83*,-9,nt
CC(=O)N1CCCCN2[C@H](CO)[C@@H](c3ccc(-c4cccc(C)c4)cc3)[C@H]2C1,25,-12,-7
CCCN(C)C[C@H]1OCCCC[C@H](C)Oc2ccc(NC(=O)Nc3ccc(C(F)(F)F)cc3)cc2C(=O)N([C@@H](C)CO)C[C@H]1C,-69,-31,54
Cc1noc(C)c1S(=O)(=O)Nc1ccc2c(c1)CC(=O)N([C@H](C)CO)C[C@@H](C)[C@@H](CN(C)Cc1ccc(Cl)c(Cl)c1)O2,-10,4,81
COc1ccc(S(=O)(=O)Nc2ccc3c(c2)C(=O)N([C@H](C)CO)C[C@@H](C)[C@@H](CN(C)S(=O)(=O)c2ccc(C)cc2)OCCCC[C@H](C)O3)cc1,-81*,nt,nt
Cc1ccccc1-c1ccc(C2[C@H]3CNC[C@@H]2N3C(=O)Nc2ccc(C(F)(F)F)cc2)cc1 (stereo partly specified),14,-96*,nt
C[C@@H]1CCCCO[C@@H](CN(C)S(=O)(=O)c2ccc(F)cc2)[C@H](C)CN([C@@H](C)CO)C(=O)c2cc(NC(=O)NC3CCCCC3)ccc2O1,-21,21,57
COc1ccc(NC(=O)N2CCCCN3[C@@H](CO)[C@H](c4ccc(C5=CCCC5)cc4)[C@@H]3C2)cc1,-32,-3,84
C[C@@H]1CCCCO[C@H](CN(C)C(=O)C2CCCCC2)[C@@H](C)CN([C@@H](C)CO)C(=O)c2cc(NC(=O)Cc3ccccc3)ccc2O1,-85*,4,42
COCCNC(=O)C[C@@H]1C[C@H]2c3cc(NC(=O)Nc4ccccc4)ccc3O[C@H]2[C@@H](CO)O1,8,-2,48
COCC(=O)N(C)C[C@@H]1Oc2ncc(C#Cc3ccc(F)cc3)cc2C(=O)N([C@H](C)CO)C[C@H]1C,-4,1,25
C[C@H](CO)N1C[C@H](C)[C@H](CN(C)Cc2ccc(Oc3ccccc3)cc2)Oc2c(NC(=O)Nc3ccc(F)cc3)cccc2C1=O,10,nt,59
C[C@@H]1CCCCO[C@@H](CN(C)S(=O)(=O)c2ccc(Cl)cc2)[C@@H](C)CN([C@@H](C)CO)C(=O)c2cc(NC(=O)Cc3ccccc3)ccc2O1,-78,2,62
Cc1ccc(S(=O)(=O)N(C)C[C@H]2Oc3ccc(NC(=O)c4ccncc4)cc3C(=O)N([C@@H](C)CO)C[C@@H]2C)cc1,-88*,-3,13
CC(=O)N1CCCCN2[C@@H](CO)[C@@H](c3ccc(-c4ccncc4)cc3)[C@@H]2C1,19,-7,54
N#Cc1cccc(-c2ccc3c(c2)[C@H]2[C@H](CCN2Cc2cncnc2)[C@H](CO)N3)c1,-53,-11,53
C[C@@H]1CN([C@H](C)CO)S(=O)(=O)c2ccc(-c3ccc(F)cc3)cc2O[C@H]1CN(C)Cc1cccc(F)c1,-13,53,61
Cc1ccc(S(=O)(=O)Nc2ccc3c(c2)C(=O)N([C@@H](C)CO)C[C@H](C)[C@@H](CN(C)S(=O)(=O)c2ccc(F)cc2)OCCCC[C@H](C)O3)cc1,-79,-7,nt
SMILES,Pf Dd2 inh,C diff HTS,T cruzi growth
CO[C@@H]1CN(C)C(=O)c2ccc(NC(=O)C3CC3)cc2OC[C@@H](C)N(Cc2cc(F)ccc2F)C[C@H]1C,-87*,nt,50
CCCN(C)C[C@H]1OCCCC[C@@H](C)Oc2ccc(NS(=O)(=O)c3ccc(Cl)cc3)cc2C(=O)N([C@@H](C)CO)C[C@H]1C,-86*,9,33
C[C@@H]1CCCCO[C@H](CN(C)C(=O)Nc2ccc3c(c2)OCO3)[C@H](C)CN([C@H](C)CO)C(=O)c2cc(NC(=O)Nc3ccc(C(F)(F)F)cc3)ccc2O1,-89*,7,93
CC(=O)N1CC2(C1)[C@@H](c1ccccc1)[C@@H](CO)N2C(=O)Cc1ccccc1,-11,20,nt
COc1ccc(CN2CC3(CN(C(=O)c4ccccc4)C3)c3c([nH]c4cc(OC)ccc34)[C@@H]2CO)cc1,-48,-2,nt
Cc1ccc(S(=O)(=O)N(C)C[C@H]2Oc3ccc(NS(=O)(=O)c4cn(C)cn4)cc3CC(=O)N([C@H](C)CO)C[C@@H]2C)cc1,10,nt,19
Cc1ccc(S(=O)(=O)N(C)C[C@@H]2OCCCC[C@H](C)Oc3ccc(NS(=O)(=O)c4ccccc4)cc3C(=O)N([C@@H](C)CO)C[C@@H]2C)cc1,-54,7,110*
C[C@H]1CN([C@@H](C)CO)C(=O)c2ccccc2-c2ccccc2CO[C@H]1CN(C)C(=O)c1cc(Cl)cc(Cl)c1,-83*,-7,nt
O=C(Nc1cc(F)ccc1F)N[C@H]1CC[C@@H](CCn2cc(C3CC3)nn2)O[C@H]1CO,14,nt,3
COc1ccc(CN2CC3(CCN(C(=O)c4ccccc4)CC3)c3c([nH]c4cc(OC)ccc34)[C@@H]2CO)cc1,-88*,1,nt
Cc1noc(C)c1S(=O)(=O)N(C)C[C@@H]1OCCCC[C@H](C)Oc2ccc(NC(=O)C3CCCCC3)cc2C(=O)N([C@@H](C)CO)C[C@H]1C,-83*,-1,-8
N#C[C@@H]1[C@@H](c2ccccc2C2=CCCCC2)[C@@H](CO)N1C(=O)CN1CCOCC1,-19,5,nt
CO[C@H]1CN(C)C(=O)c2ccc(NC(=O)Nc3cc(Cl)cc(Cl)c3)cc2OC[C@H](C)NC[C@H]1C,-89*,-96*,-7
CO[C@@H]1CN(C)C(=O)c2cc(NC(=O)C3CC3)ccc2OC[C@@H](C)N(C(=O)c2ccccn2)C[C@@H]1C,nt,nt,-21
CCCC#Cc1ccc2c(c1)O[C@@H](CN(C)C(=O)C1CC1)[C@@H](C)CN([C@@H](C)CO)S2(=O)=O,-36,2,61
C/C=C/c1ccccc1[C@@H]1[C@@H](C#N)N(S(=O)(=O)c2cccc(F)c2)[C@H]1CO,-60,-13,nt
O=C(C[C@H]1CC[C@@H]2[C@H](COC[C@H](O)CN2CC2CCCC2)O1)NCc1ccc(Cl)cc1,-47,-7,nt
C[C@@H]1CN([C@H](C)CO)S(=O)(=O)c2ccc(C#CC3CCCCC3)cc2O[C@H]1CN(C)C,-59,26,84
